Casp6 inh: caspase-6 (human) enzyme inhibition | P55212 | purified caspase-6, Z-VEID-R110 cleavage fluorescence | inhibition, % at 12.5 µM | 350,000 tested, 0.53% active;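 active = mean inhibition across replicates at least about 35%, with every replicate also reaching that limit, limit read from the data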
MBD2 inh: blocks human MBD2 binding to methylated DNA; Q9UBB5; TR-FRET, MBD2 binding to methylated oligonucleotide; inhibition, % at 4.4 µM; 370,000 tested, 0.31% active; AID 686964; in the data active = inhibition above about 13%
Target sequence (Q9UBB5 whole entry, looked up): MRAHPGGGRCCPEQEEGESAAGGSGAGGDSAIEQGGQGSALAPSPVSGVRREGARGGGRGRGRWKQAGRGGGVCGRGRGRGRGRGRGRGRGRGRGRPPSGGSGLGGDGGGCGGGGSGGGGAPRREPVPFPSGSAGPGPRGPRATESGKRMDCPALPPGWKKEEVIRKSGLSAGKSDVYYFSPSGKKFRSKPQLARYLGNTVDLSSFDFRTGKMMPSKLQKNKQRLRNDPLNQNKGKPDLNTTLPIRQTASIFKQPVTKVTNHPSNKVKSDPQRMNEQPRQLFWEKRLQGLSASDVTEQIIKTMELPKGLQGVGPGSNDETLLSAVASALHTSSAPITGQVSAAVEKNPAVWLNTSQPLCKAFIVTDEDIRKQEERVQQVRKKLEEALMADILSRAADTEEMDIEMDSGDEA
UHRF1 binding: UHRF1 methyl-DNA binding inhibition | UHRF1 binding to methylated oligo, TR-FRET | inhibition, % at 4.4 µM | 370,000 tested, 0.75% active | AID 687016; in the data active = inhibition above about 21%;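 note: UHRF1 SRA domain binding a hemimethylated CpG hairpin DNA probe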
LEDGF integ inh: blocks HIV-1 LEDGF/p75-dependent DNA integration | TR-FRET IN-LEDGF/p75 DNA integration, Eu/Cy5 | inhibition, % at 3.7 µM | 370,000 tested, 0.64% active | AID 743269;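 active = inhibition above the screen-wide mean plus 3 SD, cut at about 13% in these data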;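 note: signal is the Cy5 over europium emission ratio at 671 and 618 nm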
IN multimer up: activates HIV-1 integrase multimerization in LEDGF counter-screen. shares compounds with LEDGF integ inh. TR-FRET HIV-1 integrase multimerization, biochemical. activation, % at 7.7 µM. 2,000 tested, 17% active; in the data active = activation above about 8.9%
TR-FRET interf: counter-screen for LEDGF/p75 integration inhibitors: TR-FRET optical interference. AID 1053135. inhibition, % at 7.7 µM. shares compounds with LEDGF integ inh. 2,000 tested, under 10 active. TR-FRET optical interference counterscreen, HIV-1 IN multimerization;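 active = inhibition above the mean over all tested compounds plus 3 SD, which no compound reached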
LEDGF integ conf: LEDGF/p75-dependent HIV-1 integration inhibition, confirmation; inhibition, % at 3.7 µM; shares compounds with LEDGF integ inh; TR-FRET LEDGF/p75-dependent HIV-1 integration, biochemical; 2,000 tested, 36% active; in the data active = inhibition above about 14%
Numbers stand for hits; i = inactive; nt = no result given. The list is not random: actives were taken first. Their share in the collection is about 1.4%.

SMILES | Casp6 inh | MBD2 inh | UHRF1 binding | LEDGF integ inh | IN multimer up | TR-FRET interf | LEDGF integ conf
CO[C@H]1CN(C)C(=O)c2ccc(NC(=O)C3CCC3)cc2OC[C@@H](C)N(Cc2cccnc2)C[C@@H]1C | i | nt | nt | nt | nt | nt | nt
Cc1nn(-c2cc(C(F)(F)F)ccc2Cl)c2nc(C(F)(F)F)[nH]c(=O)c12 | nt | i | i | 83 | i | i | i
COC1=C[C@H](C(=O)NCc2ccc(Br)cc2)[C@H](C)[C@@H](c2ccccc2)CC1=O | nt | i | i | 21.9 | i | i | i
O=C(Nc1scc(-c2ccccc2)c1C(=O)O)c1ccccc1Cl | i | i | i | i | nt | nt | nt
COCC#Cc1ccc([C@@H]2[C@@H](CO)N3C(=O)CN(C(=O)Nc4ccccc4F)C[C@H]23)cc1 | i | nt | nt | nt | nt | nt | nt
COc1cc(F)cc(C2=CC(=O)C[C@H](c3ccc(F)cc3)C2)c1 | i | i | i | 59.3 | i | i | i
Cc1ccc(/C=C2\SC(=S)N(C3CCS(=O)(=O)C3)C2=O)o1 (configuration not stated) | i | i | i | 24 | i | i | i
O=C(c1ccc2nc(-c3ccco3)c(-c3ccco3)nc2c1)N1CCN(c2ccccc2)CC1 | nt | i | i | 39 | i | i | 14
CCN(CC)CCCNc1ccc2ncn3c4ccc(O)cc4c(=O)c1c23 | i | i | i | 36 | 20 | i | 14
O=C(O)c1cc(O)c2c(c1)C(=O)c1cc(O)cc(O)c1C2=O | i | i | 26.3 | 20.2 | 44.1 | i | 24.6
CN1CCN(c2ncnc3c2ncn3[C@H]2CN(Cc3ccc(Cl)cc3)C[C@@H](CO)O2)CC1 | i | i | i | 13.7 | i | i | i
CNC(=O)COC(=O)/C=C/c1ccco1 | i | i | i | i | nt | nt | nt
Cc1ccc(CSc2ccc3nnc(-c4cccnc4)n3n2)cc1 | nt | i | i | 14.0 | i | i | i
CCc1ccccc1NC(=O)CCS(=O)(=O)c1ccc(Br)cc1 | i | i | i | i | nt | nt | nt
Cc1cccc(Nc2nc(N)c([N+](=O)[O-])c(NCCO)n2)c1 | i | i | i | i | nt | nt | nt
Cc1ccc2nc(N3C(=O)C(O)=C(C(=O)c4ccco4)C3c3ccc(O)cc3)sc2c1 (configuration not stated) | i | i | i | i | nt | nt | nt
Cc1ccc(/C=c2\s/c(=C(/C#N)C(=O)N3CCCC3)n(Cc3ccco3)c2=O)s1 | i | i | i | 14.1 | i | i | i
O=C(C1=C(O)C(=O)N(c2nc3ccc(Cl)cc3s2)C1c1ccco1)c1ccco1 (configuration not stated) | 88 | i | 24 | 20 | i | i | 21
C[C@H]1CN([C@@H](C)CO)C(=O)c2ccccc2-c2ccccc2CO[C@H]1CN(C)C(=O)CCN(C)C | i | nt | nt | nt | nt | nt | nt
C[C@@H]1CN([C@@H](C)CO)C(=O)c2cc(NS(C)(=O)=O)ccc2O[C@H]1CN(C)CC1CCCCC1 | i | nt | nt | nt | nt | nt | nt
Nc1c(Br)cc2c(c1Br)C(O)c1ccccc1-2 (configuration not stated) | i | i | i | 26 | i | i | i
C[C@H]1CN([C@@H](C)CO)C(=O)c2cc(NC(=O)NC3CCCCC3)ccc2O[C@@H]1CN(C)Cc1ccncc1 | i | nt | nt | nt | nt | nt | nt
COc1ccc(S(=O)(=O)N(C)C[C@@H]2Oc3ncc(C#Cc4ccccc4)cc3C(=O)N([C@H](C)CO)C[C@@H]2C)cc1 | i | nt | nt | nt | nt | nt | nt
CC(C)C[C@H]1CN([C@@H](Cc2ccccc2)CN2CCC[C@H]2CN2C(=O)C(=O)NC[C@@H]2Cc2ccccc2)C(=O)C(=O)N1CC1CCCCCC1 | i | i | i | 20.7 | i | i | i
